Screening results from PubChem BioAssay.
Dicer processing – human Dicer pre-microRNA cleavage inhibition; Q9UPY3; cat-ELCCA pre-miR-21 Dicer processing, chemiluminescence; hits give high values; z-score at 25 µM; actives 6% (n = 47,000); AID 1347074; in the data active = z-score above about 3, passing the limit was not always enough;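 note: plate controls were vehicle for no effect and no enzyme for full effect; higher signal means more uncleaved substrate so more Dicer inhibition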
* hit, by the source's call. The entries come from a sample that favours hits as a whole.

SMILES | Dicer processing
N#Cc1c(F)cccc1NC1CCN(Cc2ccccc2)CC1 | 1.13
Cc1cc(Oc2nc3c(c(=O)n(C)c(=O)n3C)n2C)cc(C)c1Cl | 3.76*
COc1ccc(C2/C(=C(/O)c3ccc(C)cc3)C(=O)C(=O)N2CC(C)C)cc1OC (stereo not given) | -0.57
NC(=O)C1=CN(C(=O)Nc2ccc(Cl)cc2)CCC1C(F)(F)F (stereo not given) | -1.73
Cc1cccc(Cl)c1NC(=S)NN | 1.09
Cc1nc(-c2ccc(S(=O)(=O)N3CCC(n4cccc4)CC3)s2)cs1 | 1.91
CC1CCc2c(sc3nc(SC(C)C)nc(NCc4ccccc4)c23)C1 (stereo not given) | -0.04
COC(=O)c1ccc(S(=O)(=O)NCc2ccc(N3CCN(C)CC3)cc2)o1 | -0.09
CC(C)(C)C(=O)Nc1c(Cl)c(Cl)cc(Cl)c1Cl | -2.62
COC(=O)C1=C(C)NC2=C(C(=O)CC(c3ccccc3)C2)C1c1ccccc1OC(C)C (stereo not given) | 0.57
COc1cc(C2N(Cc3ccc(N(C)C)cc3)CCCN2Cc2ccc(N(C)C)cc2)cc(OC)c1OC | 0.81
COc1cc(CCC(C)NCc2ccccc2)ccc1O (stereo not given) | -1.24
COC(=O)Cc1ccc2oc3ccccc3c(=O)c2c1 | 1.13
CC(C)[C@H](NS(=O)(=O)c1ccc(F)cc1)C(=O)O | 1.27
CCOC(=O)c1cnn2c(C(F)F)cc(-c3ccc(C)cc3)nc12 | 3.53*
Clc1ccc(/C=N/Nc2ncn[nH]2)cc1 | -0.38
OC(CN1CCC(O)(c2ccc(Cl)cc2)CC1)C(F)(F)F (stereo not given) | -0.46
COc1cc(OC)cc(-c2nc(-c3ccccc3)c3ccccn23)c1 | -3
Cc1ccc(N2C(=O)CC(N3CCN(c4ncccn4)CC3)C2=O)cc1Cl (stereo not given) | 0.28
O=C(CSc1nccc(-c2cccs2)n1)N1CCc2c([nH]c3ccccc23)C1C(F)(F)F (stereo not given) | 3.3*
COc1cccc(CN2CCN(Cc3ccccc3Br)CC2)c1OC | 1.37
CS(=O)(=NS(=O)(=O)c1ccccc1C(F)(F)F)c1ccc(Cl)cc1 (stereo not given) | -0.05
O=C(C1=C(O)C(=O)N(CCCn2ccnc2)C1c1cccnc1)c1cccs1 (stereo not given) | 3.06*
CC(C)(C)OC(=O)NCCNc1ccc(C(F)(F)F)cc1N | 0.68
CCOc1ccc2nc(SCc3ccc(C)cc3)[nH]c2c1 | 9.76
SMILES | Dicer processing
O=C(Nc1cc(C(F)(F)F)cc(C(F)(F)F)c1)Nc1ccc(CSc2ccc(Cl)cc2)o1 | -0.18
O=C1c2oc3ccccc3c(=O)c2C(c2cccnc2)N1c1ccccn1 (stereo not given) | 2.89
O=C(CSc1nncn1-c1ccc(C(F)(F)F)cc1)c1ccc(F)cc1 | -0.69
Nc1nc(Nc2ccc(Cl)cc2)n[nH]1 | 5.37*
Cc1cc(C)nc(SC(=O)OC(C)(C)C)n1 | -0.22
CCOC(=O)c1c(O)c2ccccc2[nH]c1=O | 0.85
O=C(NCC1CCCO1)N1CCOCC1 (stereo not given) | -0.5
COc1cc2c(cc1OC)C(/C=C1\SC(C(=O)c3cccs3)=NN1c1ccc(C)cc1)=NCC2 | 0.72
Cc1ccc(C2OC3(C(=O)c4ccccc4C3=O)C3C(=O)N(Cc4ccccc4)C(=O)C23)cc1 (stereo not given) | -1.41
CCOC(=O)CSc1nc(C)c2ccccc2n1 | 0.21
COc1cccc(C2/C(=C(\O)c3ccc(Br)cc3)C(=O)C(=O)N2CCCn2ccnc2)c1 (stereo not given) | -0.33
O=C(NC1CCCC1)c1cc2n(n1)C(C(F)(F)F)CC(c1ccco1)N2 (stereo not given) | -0.7
C=C(C)CC1C(=O)N(S(=O)(=O)c2ccccc2Cl)N=C1C (stereo not given) | 1.32
CSC1=N/C(=C\c2ccc(Cl)cc2)C(=O)N1CCOc1ccc(Cl)cc1 | 3.62*
CC1=C(C(=O)OCCOC(C)C)C(c2cccc(F)c2)C2=C(CC(C)(C)CC2=O)N1 (stereo not given) | -0.06
CC(C)(Cc1nc2ccccc2[nH]1)C(=O)O | -1.32
Cc1cc(C(C)(C)C)cc(S(=O)(=O)Nc2ccc(O)c(Sc3ncn[nH]3)c2)c1C | 8.25
COCCCN1C(=O)C(=O)/C(=C(\O)c2ccc(OC)cc2)C12C(=O)N(C)c1ccccc12 (stereo not given) | 2.6
COc1cc(C2SCCS2)cc(Br)c1OS(=O)(=O)c1ccc(C)cc1 | -7.86
FC(F)(F)c1ccccc1NC(=S)NNc1ccc(-c2csnn2)cc1 | 1.66
CCCNC(=O)O/N=C(\N)c1cc(Cl)c(N)c(Cl)c1 | -2.25
O=C(O)CNc1ncnc2ccccc12 | 3.56*
N#C/C(=C\c1cccs1)S(=O)(=O)c1cccs1 | -0.59
CSC(SC)=C(C#N)c1ccc(Cl)cc1Cl | -0.31
Cc1c(S(=O)(=O)Nc2ccccc2Cl)sc2ccc(Cl)cc12 | 4.63*
SMILES | Dicer processing
c1ccc(C(c2ccccc2)N2CC(Sc3nc4ccccc4s3)C2)cc1 | -1.15
Cc1ccc(OCC(O)Cn2c[n+](C)c3cc(C)c(C)cc32)cc1 (stereo not given) | -0.75
CCOC(=O)c1c(N)oc2c(-c3ccc(CC)cc3)c3c(C(=O)OCC)c(N)oc3cc12 | 0.57
CCN(CC)C(=S)Nc1cccc(SC)c1 | 2
O=C1c2oc3ccccc3c(=O)c2C(c2ccc(F)cc2)N1c1nncs1 (stereo not given) | -0.78
Cc1cc2nc(-c3ccc(N)cc3)oc2cc1C | 0.76
O=C1SCCC1NS(=O)(=O)c1ccccc1 (stereo not given) | 0.5
O=C(N/N=C/c1c(F)cccc1Cl)c1cccn1-c1ccc(F)cc1 | 0.34
Cc1cc2n(n1)C(c1ccc(O)c(O)c1)Nc1c(C)cccc1-2 (stereo not given) | -0.93
COC(=O)c1cc(-c2cccnc2)no1 | 0.54
O=C(NC(=S)NNc1ncc(C(F)(F)F)cc1Cl)c1ccccc1 | -2.2
C=C(C)C1CC=C(C)C(OC(=O)c2ccccc2C(=O)O)C1 (stereo not given) | 1.37
Cc1ccc(CNC2(NC(=O)c3ccc(C(F)(F)F)cc3)C(=O)c3ccccc3C2=O)cc1 | 0.03
O=C(Oc1ccc(Cl)c2cccnc12)c1cccnc1 | 3.48*
COC(=O)CSC1=C(C#N)C(c2ccccc2Cl)C(C(=O)OC)C(=O)N1 (stereo not given) | 0.84
Cn1nc(-c2ccc(S(=O)(=O)NCC(=O)NNS(=O)(=O)c3ccc(Cl)cc3)s2)cc1C(F)(F)F | 0.13
C=CC[n+]1ccc(/C=C2\Sc3ccccc3N2CC)cc1 | -0.35
O=c1oc2c(-c3ccccc3)n[nH]c(=O)c2c2c1CCC2 | 0.13
Cc1cccn2cc(-c3cccc(S(=O)(=O)N4CC(C)OC(C)C4)c3)nc12 (stereo not given) | -0.05
O=c1c(N2CCOCC2)nnc2sc3ccccc3n12 | 4.29*
O=C1CCCC(OC(=O)c2cccc(C(F)(F)F)c2)=C1Cl | 0.44
COC(=O)CCSc1nc2c(c(=O)[nH]1)C(C)(C1CCCCC1)Cc1ccccc1-2 (stereo not given) | 3.66*
O=C1c2ccccc2-c2c1c1ccccc1c(=O)n2CC1CC1 | -0.55
C=CCN(c1nc(C)c(Br)c(OC)n1)S(=O)(=O)c1ccc(C)cc1 | 3.62*
COc1ccc(/C=C2/N=C(C)OC2=O)cc1 | -0.48
SMILES | Dicer processing
COC(=O)c1ccc(Cl)cc1N(CCCC#N)S(=O)(=O)c1ccc(OC)c(OC)c1 | 0.8
COc1ccc(C2CC(=O)C3=C(C2)Nc2ccccc2NC3c2ccc(OC)cc2OC)cc1 (stereo not given) | 3.02*
CC(=O)c1c(O)c2ccccc2n(C)c1=O | -0.09
O=C(N/N=C/c1cccc(C(F)(F)F)c1)c1cccn1-c1ccc(F)cc1 | 0.51
COC(=O)CNC(=O)CSC(C)C | 8.24
Cc1ccccc1-n1c(=S)[nH]c2sc(-c3ccccc3)cc2c1=O | 2.51
O=[N+]([O-])c1ccc(S(=O)(=O)c2cc(Cl)ccc2Cl)[n+]([O-])c1 | -1.21
O=C1c2cccc3c(Sc4ccccc4)ccc(c23)C(=O)N1Cc1ccccc1 | 5.23*
O=[N+]([O-])c1ccc(CSc2ncc(C(F)(F)F)cc2Cl)cc1 | -0.04
Cc1cc(C)c(NS(=O)(=O)c2cc([N+](=O)[O-])ccc2C)c(C)c1 | 0.22
Nc1cccc2[nH]c(-c3ccccc3)nc12 | 3.85*
Cc1ccc(/C=C/c2nn3c(-c4ccco4)nnc3s2)cc1 | 3.18*
CC(C)c1ccc(Nc2cc(=O)[nH]n2C)cc1 | -1.79
C[C@]12CCC(=O)C=C1CC[C@@H]1[C@@H]2CC[C@@]2(C)[C@H]1CC[C@]2(O)C(=O)CO | 3.28*
